V-ATPase pH – regulators of yeast V-ATPase proton transport | hit rate 0.37% among 350,000 | S. cerevisiae, pHLuorin cytosolic pH fluorescence | response, % at 10 µM; in the data active = response mostly above about 7.3%, no sharp cut-off; inactive = mostly below about 5.4%; also: actives read high
GASC-1 inh – blocks human GASC-1 demethylase activity; Q9H3R0; hit rate 0.069% among 330,000; inhibition, % at 2.35 µM; GST-JMJD2C(1-420) H3K9me3 demethylation, DELFIA europium;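 active = more than half of a compound's replicate wells show inhibition beyond 50%, single wells judged on their own value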;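 also: signal counts dimethyl H3K9 product captured on neutravidin plate; 0% = median of DMSO wells and 100% = 0.3 times that DMSO median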
Target sequence (Q9H3R0 1-420 limits assumed): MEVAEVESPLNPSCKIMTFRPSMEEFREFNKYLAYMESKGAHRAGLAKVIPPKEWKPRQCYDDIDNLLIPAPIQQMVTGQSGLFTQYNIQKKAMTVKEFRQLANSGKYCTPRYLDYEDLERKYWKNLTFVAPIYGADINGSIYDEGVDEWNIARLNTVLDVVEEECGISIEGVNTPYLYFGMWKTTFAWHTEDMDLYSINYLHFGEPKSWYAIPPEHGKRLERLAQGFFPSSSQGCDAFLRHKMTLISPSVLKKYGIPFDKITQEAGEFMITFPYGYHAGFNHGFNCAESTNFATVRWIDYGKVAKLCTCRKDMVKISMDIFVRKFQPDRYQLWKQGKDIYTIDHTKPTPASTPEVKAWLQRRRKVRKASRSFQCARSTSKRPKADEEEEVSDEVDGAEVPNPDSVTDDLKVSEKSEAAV
MEX-5 binding – C. elegans MEX-5 TCR-2 RNA binding activity | Q9XUB2 | MEX-5/FITC-TCR2 RNA binding, fluorescence polarization; stronger effect = lower value | activity score (negative = inhibition of binding), % at 10 µM | hit rate 0.38% among 300,000 | AID 1832;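 active = inhibition past about -25% in most replicates, and total fluorescence under double the plate's negative control median, limit read from the data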;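 also: 0% = DMSO and -100% = 5 µM competing unlabeled TCR2 RNA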
Granule exo inh – lytic granule exocytosis inhibition; inhibition, % at 10 µM; TALL-104 LAMP-1 surface exposure, flow cytometry; cells stimulated with thapsigargin and PMA; hit rate 0.66% among 360,000;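 active = inhibition above about 55%, limit read from the data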
VLA-4 inh – inhibition in a human VLA-4 binding assay | P13612 | VLA-4 expressing cells, ligand binding flow cytometry | inhibition, % (about 7 µM as worked out from the volumes in the protocol) | hit rate 0.2% among 330,000; in the data active = inhibition above about 50%
HTR2A ag – activates the mouse 5-HT2A serotonin receptor; CHO-K1 mHTR2A beta-arrestin complementation, luminescence; percent of 30 µM serotonin response; hit rate 0.66% among 360,000; activation, % at 7.6 µM; P35363;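 active = activation above a run cutoff, the mean activation of all tested compounds plus 3 SD, cut at about 14% in these data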;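 also: 0% = plate median of compound wells and 100% = 30 µM serotonin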
Starred values were filed as active, the others as inactive; / = not tested or not shown; ! = not confirmed by another sample. In the library only some 2.2% were active in any assay of this set; here they are far more common.

SMILES	V-ATPase pH	GASC-1 inh	MEX-5 binding	Granule exo inh	VLA-4 inh	HTR2A ag
N=c1n(CC(=O)c2cccs2)c2ccccc2n1Cc1ccccc1	-5	0	-1	2	-1	-2
Cc1ccc(S(=O)(=O)N(C(=O)c2ccncc2)c2ccc(OC(=O)c3ccncc3)c3ccccc23)c(C)c1	-4	10	0	100*	-1	-3
C=CCNC(=O)c1onc(CSc2ccccn2)c1C(=O)NCC=C	-4	3	-1	7	13	13
CCN(CC)CCCn1c(C)cc2c(c1=O)C(c1cccc(Cl)c1)C(C#N)=C(N)O2 (centres undefined)	36*	/	/	-3	/	6
CN1CC=C2C(C#N)=C(N)C(C#N)(C#N)C(c3cccc(Cl)c3Cl)C2C1 (centres undefined)	-5	0	-29*	-3	-27	-6
COC(=O)N(C)C[C@H]1OCc2cnnn2CCCC(=O)N([C@@H](C)CO)C[C@H]1C	2	/	/	-2	/	-1
NC(=O)c1c(NC(=O)c2ccccc2)sc2c1CCN(Cc1ccccc1)C2	-1	-10	-27*	-15	2	-3
CC1=C(C#N)C(=O)OC(C)(C)C1	-2	25	-47*	0	4	9
O=C(C1=C(c2ccccc2)C(=O)c2ccccc2C1=O)c1ccccc1	-1	-4	-2	42	/	-6
Cc1cccc(N=Nc2c(O)[nH]c3ccc(Br)cc23)c1	2	7	-33*	-4	-33	-7
CCOC(=O)CS(=O)(=O)c1nc(-c2ccc(F)cc2)cc(C(F)(F)F)n1	-1	3	4	96*	19	-8
COc1ccc(N2CCN(C(=O)CCN3C(=S)NC(C)(C)CC3C)CC2)cc1 (centres undefined)	-2	3	3	1	4	1
CCN1/C(=C2/SC(=S)N(NC(C)=O)C2=O)Sc2ccc(OC)cc21	-1	-3	-46*	3	6	-2
CCCc1cc(=O)oc2c(CNc3ccc(OCC)cc3)c(O)ccc12	-2	23	-9	19	14	4
Cc1ccccc1N1CCN(C2CCCN(C(=O)CCc3c(C)noc3C)C2)CC1 (centres undefined)	-4	-8	-1	-2	-1	4
CCN1CCN(c2ccc(S(=O)(=O)N3CCCCC3)cc2NC(=O)Cc2ccc(Cl)c(Cl)c2)CC1	8	5	3	56*	13	-7
CCOC(=O)c1ccc(NC(=O)c2nc[nH]c2C(=O)NC[C@H](C)O)cc1	0	/	/	6	/	5
COc1ccc(C2/C=C\CN(C(=O)C3CCCCC3)CC(=O)N2Cc2ccc(F)cc2)cc1 (centres undefined)	-1	1	0	-6	/	3
N#CC1=C(N)NC(=S)C(C(N)=O)C1c1ccccc1F (centres undefined)	1	/	-3	-8	-2	-2
CCOc1ncccc1C(=O)OCC(=O)NCc1ccc(C(=O)OC)cc1	3	-10	/	-3	9	7
CCCCOc1ccc2c(c1)/C(=C(\C(Cl)=C(Cl)Cl)[N+](=O)[O-])N2	4	-8	-59*	-3	-254	-2
COc1ccc(-c2sc3cc(OC)ccc3c2-c2ccc(OCCN3CCCCC3)cc2)cc1	/	/	/	31	/	-3
CN(Cc1ccccc1Cl)C(=O)CNC(=O)C12CC3CC(CC(C3)C1)C2	-1	4	/	2	-10	-1
Cc1[nH][nH]c(=O)c1C(c1ccc(-c2ccccc2C(=O)O)o1)c1c(C)[nH][nH]c1=O	2	-1	-35*	1	-7	-5
c1cnc2ccc(-n3ccnc3)cc2c1	/	/	/	2	/	-2
Brc1ccc(C2=CC(c3cccs3)n3ncnc3N2)cc1 (centres undefined)	1	-7	-51*	-7	-8	-2
CC(c1ccccc1)n1cc(C(=O)NCCCn2ccnc2)nn1 (centres undefined)	-3	55*	0	-1	-16	4
O=C(c1cccc(S(=O)(=O)N2CCOCC2)c1)N1CCN(c2ccc(F)cc2)CC1	18*	0	3	-1	5	3
O=C(/C=C/c1ccc(O)c(O)c1)O[C@H](Cc1ccc(O)c(O)c1)C(=O)O	/	-11	-98*	/	/	/
Cc1ccc2cc(/C=C/C(=O)c3ccco3)c(Cl)nc2c1	-4	11	-2	95*	6	-2

From PubChem BioAssay
